This note sets out measurements from PubChem BioAssay AID1347076 (National Center for Advancing Translational Sciences (NCATS), 2019).

In all, about 400,000 compounds went through this assay and about 13,000 (3.2%) were called active. Entries that show only a call come without a potency. About 18% were inconclusive and are not listed. The sample holds actives, similar compounds and a random draw of the others, so the mix is not that of the screen. Calls come from the whole dose curve; as a rule, active = well fitted cell-killing curve with a large enough effect; inconclusive = small, poorly fitted or top-dose-only effect, or effect the other way; inactive = flat fitted curve, though single readings scatter.
Potency is the fitted concentration of half-maximal effect.

This test in a line: qHTS assay for MDR1-selective chemotherapeutics: Primary screen using the drug-selected MDR subline cells KB-V1. Note: nearly all actives have a fitted effect of over 60% in size. To be noted: KB-V1 MDR cells viability, CellTiter-Glo, 72 h; series mostly up to 46.1 µM. Summed up: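 Compound-treated KB-V1 multidrug-resistant cells, 72 h, 37 degrees C; viability by CellTiter-Glo. Fitted qHTS curves give the values.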
On the technique in general: In qHTS, concentration-response curves come from the screen itself.
Regarding `CN(CC(=O)Nc1cccc(F)c1)C(=O)C1=COCCO1`, the Potency entry is “inactive”.
In the case of `COc1ccc(COC(=O)NC(C(=O)O)c2ccccc2)cc1` (stereo not given) it was “inactive”.
Next, `Cc1cccc2cc(CN(Cc3nnnn3Cc3ccccc3)C3CCCC3)c(=O)[nH]c12`: 20.6 µM (active); `COc1ccccc1CNC(=O)c1cc(=O)c2ccccc2o1`: “inactive”.
On to `O=C1CC(c2ccc(F)cc2F)c2cc3c(cc2N1)OCO3` (stereo not given), for which the Potency entry was “inactive”.
For the molecule `CC(=O)Nc1ccc2nc(SCCOc3cc(C)cc(C)c3)sc2c1`, the Potency entry was “inactive”.
Next, `O=C1c2ccccc2C(=O)N1c1ccc(S(=O)(=O)N2CCOCC2)c2ccccc12`: “inactive”; `Cn1c(=O)c2c(nc(Br)n2CCSc2nc3ccccc3o2)n(C)c1=O`: 6.51 µM (active); `Cc1ccc(CNC(=O)Nc2nnc([C@H]3C[C@H](O)[C@@H](CO)O3)s2)cc1`: “inactive”.
In the case of `CCc1nc2ccc(C(=O)NCc3ccc(OC)cc3)cn2c1N(CC)Cc1cccc(Br)c1` it was “inactive”; in that of `COc1ccc(CN2C(=O)C(CC(=O)NC3CCCCC3)CC(C(=O)N3CCOCC3)=C2C)cc1` (stereo not given), “inactive”; in that of `Cn1c(=O)nc2n(-c3ccc(Br)cc3)c3cccc(Cl)c3cc-2c1=O`, “inactive”.
In the case of `CCCc1nc2ccccc2n1C(C)C(=O)NC(C)(C)C` (stereo not given) it was “inactive”; in that of `N#CCC(=O)N/N=C/c1cn(Cc2ccc3ccccc3c2)c2ccccc12`, “inactive”; in that of `COC(=O)c1ccc2nc(-c3ccc(F)cc3)c(Cc3ccc(C)cc3)n2c1`, 9.2 µM (active).
On to `O=C(c1cnn(-c2ccc(Cl)cc2)c1)c1ccccc1O`, for which the Potency entry is “inactive”.
In the case of `Cc1nn(-c2ccccc2)nc1C(=O)OCC(=O)N1CCCCC1C` (stereo not given) it was 23.1 µM (active); in that of `COc1ccc(C2CC(c3cccc(OC)c3)=NN2c2ccc(S(N)(=O)=O)cc2)cc1` (stereo not given), “inactive”.
Next, `COc1cc2[nH]c(C)c(CCN3CCN(c4ccccc4)CC3)c2cc1OC`: “inactive”; `COc1ccc(F)cc1S(=O)(=O)NCC(c1ccc2c(c1)OCO2)N1CCN(C)CC1` (stereo not given): “inactive”.
In the case of `CCCC(=O)N1CCN(c2nc3c(OC)ccc(C)c3s2)CC1`, the Potency entry was “inactive”.
In the case of `O=C(Nc1cccn(Cc2c(Cl)cccc2Cl)c1=O)c1ccc(Cl)cc1` it was 3.66 µM (active); in that of `Cc1ccccc1-c1nc(SCC(=O)N(C)c2ccccc2)c2c(=O)n(C)c(=O)n(C)c2n1`, “inactive”; in that of `CCOC(=O)CSc1nnc(CNc2ccc(F)cc2)o1`, “inactive”.
Turning to `Cc1ccc(-c2csc3nnc(SCC(=O)NCc4ccco4)n23)cc1`, the Potency was 9.2 µM (active).
